# In PubChem BioAssay (NCI):
# The panel holds about 83,000 compounds, 20% with a hit somewhere; the sample as a whole holds those more often.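 Growth was measured after 48 h exposure to one concentration of compound in 96-well plates. Values under 10 count as active.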 Values without a mark were called inactive. The source made the active and inactive calls.
# System: SW-620 colon
# Experiment: NCI-60 one-dose screen, 48 h (100 = growth as untreated, 0 = no growth, -100 = all killed)
# Conditions: 10 µM unless noted
row,Compound,growth
1,COCCOc1cc2ncnc(N3CCN(c4ncc(S(=O)(=O)N5CCCCC5)cn4)CC3)c2cc1OCCOC,109%
2,COC(=O)[C@]1(C)CCC[C@]2(C)[C@H]3C[C@H]4C(C(C)C)=C[C@]3(CC[C@H]21)[C@@H]1C(=O)CC[C@H](OCCC#N)[C@@H]14,86.4%
3,O=C(O)CCN1C(=O)/C(=C/C(Cl)=C/c2ccccc2)SC1=S,7.78% (active)
4,O=C(/C=C/c1cccc(Cl)c1)c1ccc(Nc2nc(Nc3ccc(F)cc3)nc(Nc3ccc(Cl)cc3)n2)cc1,104%
5,CC(C)(Sc1cc(C(C)(C)C)c(O)c(C(C)(C)C)c1)Sc1cc(C(C)(C)C)c(OC(=O)CCCC(=O)O)c(C(C)(C)C)c1,43.7%
6,Fc1cc2c(cc1Cl)N(c1ncnc3ccc(-c4ccc5n[nH]nc5c4)cc13)CC2,96.9%
7,CCSC(SCC)c1ccc(Cl)cc1,99.3%
8,O=C(Nc1nc2ccc(C(=O)N3CCN(/C=C/c4ccccc4)CC3)cc2s1)c1ccc(NCCc2ccccc2)c([N+](=O)[O-])c1,4.25% (active)
9,O=S(=O)(Nc1cc(F)cc(Cl)c1)c1ccc(-c2cnc(C3CC3)o2)cc1,12%
10,COC(=O)c1c(C)nc(C)c2c1C(=O)C(Br)=C(NCc1ccccc1)C2=O,16.7%
11,COc1cc2c(c(OC)c1OC)CCC(c1cccc(C(=O)Nc3ccc(C#N)cc3)c1)O2 (stereo not given),86.7%
12,O=C1c2ccccc2-c2c1c1c(=O)[nH]c3ccccc3c1n2Cc1ccccc1,79.8%
13,O=C1c2c(c3c4ccccc4[nH]c3c3ccc4ccccc4c23)C(=O)N1CCN1CCNCC1,-54.9% (active)
14,CC(C)=CCCC(C)c1ccc(C)c2c1OCN(CCCCCO)C2 (stereo not given),94.9%
15,COc1ccc(/C=N/NC(=O)c2ccc(-n3cc(-c4ccccc4)nn3)cc2)cc1OC,116%
16,CCN(CC)S(=O)(=O)c1ccc(S(=O)(=O)N2CCC[C@@H](C(=O)N3CCN(c4nc(C(C)C)no4)CC3)C2)cc1,79.5%
17,Cc1cc(N2CCN(CC(=O)Nc3ccc4c(ccn4C)c3)CC2)nc(N2CCCCCC2)n1,93.6%
18,COc1ccc(Nc2ncc(Br)c(NCCCNC(=O)c3cccs3)n2)cc1,24.7%
19,NC(=O)C(=O)c1ccccc1NC=O,101%
20,N#Cc1ccc2c(c1)C(=O)c1c-2n(CCCN)c(=O)c2cc([N+](=O)[O-])ccc12,-100% (active)

row,Compound,growth
1,c1ccc(Cn2cc3c(c2)-c2oncc2CC3)cc1,23.9%
2,O=C(CSC(=S)n1cnnc1)NC(=O)c1ccccc1,103%
3,O=C1/C(=C\c2ccc3nccnc3c2)SC(=S)N1CCc1ccc(O)cc1,98.2%
4,COc1c(B(O)O)cccc1-c1nc2c(F)cc3[nH]ncc3c2c2c1CCCC2,1.12% (active)
5,COc1c(B(O)O)cccc1-c1cc(C)c2c(ccc3[nH]ncc32)n1,63.5%
6,CSc1nnc(-c2cc3c([nH]c4ccccc43)c(-c3cccc(O)c3)n2)n1-c1ccccc1,31.3%
7,C=C1C(=O)O[C@H]2[C@H]1CC/C(Cn1cc(-c3ccccc3)nn1)=C\CC[C@@]1(C)O[C@@H]21,-79.1% (active)
8,C=C(CBr)[C@@H]1CC[C@]2(C(=O)O)CC[C@]3(C)[C@H](CC[C@@H]4[C@@]5(C)CCC(=O)C(C)(C)[C@@H]5CC[C@]43C)[C@@H]12,85.5%
9,CCNCCNc1cc(C2CCCCC2)c(C#N)c2nc3ccccc3n12,7.58% (active)
10,COc1cc2c(c(OC)c1OC)CCC(c1cccc(C(=O)Nc3cccc(Cl)c3)c1)O2 (stereo not given),99.2%
11,CCCCCCCC[C@@H]1N[C@@H](C(=O)OC)Cc2c1[nH]c1ccccc21,94.6%
12,CC(=O)Oc1ccc(/C(=C(\C)c2ccc(Cl)cc2)c2ccc(OCCN3CCCCC3)cc2)cc1,66.7%
13,COc1ccc2cc1Oc1ccc(cc1)C[C@H]1c3c(cc4c(c3Oc3cc5c(cc3OC)CCN(C)[C@@H]5C2)OCO4)CCN1C,55.3%
14,CC(=O)c1c(C)nc2ccccc2c1/C=C/c1ccc(F)cc1,97.1%
15,CN(/C(N)=N/N=C/c1c2ccccc2cc2ccccc12)C1CCCCC1,58.6%
16,CCOC(=O)n1ccn(C)c1=S,111%
17,Cc1cn(-c2cc(NC(=O)c3cncc(C#Cc4cnc(N)c5ncccc45)c3)cc(C(F)(F)F)c2)cn1,62.6%
18,O=C(Cn1cc(CSc2nc3ccccc3o2)nn1)Nc1ccc(F)cc1F,112%
19,Cc1c2cnccc2c(C)c2c1c1cc(C#N)ccc1n2C,-0.262% (active)
20,CNC(=O)c1ccccc1Oc1nc(Nc2cc(OC)c(OC)c(OC)c2)ncc1Br,46.7%
